“And” between values parts separate entries of the source, which are not always exact repeats. Identical values can stand only once. Inconclusive results are not listed. The source made the active and inactive calls. Unless noted, calls follow the shape of the dose curve; as a rule, active = well fitted curve in the direction sought with a large enough effect; inconclusive = small, poorly fitted or top-dose-only effect, or another doubt; inactive = no such curve, though single readings can be large; an effect the other way counts as inactive or inconclusive.
Experiments:
[1] = target: Cellular tumor antigen p53 (Homo sapiens) (UniProt P04637); test: Primary qHTS for small molecule compounds that upregulate eGFP-tagged delta133p53alpha (in N-terminal) cells. (AID 2060322); conditions: NCI-H358 eGFP-delta133p53alpha fluorescence, 24 h; activation: stronger effect = higher value; also: nearly all actives have a fitted effect of over 75% in size; also: potency is read from the fitted curve at half-maximal effect;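 as to activation: cells pre-induced with doxycycline then dosed without doxycycline; 0% = DMSO vehicle and 100% = reference activator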
Outline: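 NCI-H358 cells pre-induced 24 h with 10 ng/ml doxycycline for eGFP-delta133p53alpha, plated dox-free and exposed 24 h at 37C to titrated compounds. Fixed, Hoechst-stained; gated GFP peak intensity by laser scanning cytometry, normalized to DMSO (0%) and 57.5 uM 5-azacytidine (100%).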

[2] = target: Aldehyde dehydrogenase, mitochondrial (Homo sapiens) (UniProt P05091); test: qHTS for Inhibitors of the Aldehyde Dehydrogenase Family (ALDH2) Confirmatory screens (AID 2061303; active = well fitted inhibition curve with a large enough effect; title and protocol of this record describe different tests; also: % is scaled to controls: 0 for no effect and ±100 for the full control effect; nearly all actives have a fitted effect of over 45% in size); conditions: ALDH inhibition qHTS; series mostly up to 45.4 µM
[3] = qHTS for Inhibitors of the Aldehyde Dehydrogenase Family (ALDH1A2, ALDH1A3, ALDH2, ALDH3A1) (AID 2061307); conditions: ALDH inhibition qHTS; series mostly up to 50.3 µM; also: % is scaled to controls: 0 for no effect and ±100 for the full control effect; nearly all actives have a fitted effect of over 50% in size
[4] = target: Aldehyde dehydrogenase, mitochondrial (Homo sapiens) (UniProt P05091); test: qHTS for Inhibitors of the Aldehyde Dehydrogenase Family (ALDH2) Primary screen (AID 2061308); conditions: ALDH2 enzyme inhibition qHTS, 1536-well; series mostly up to 56 µM;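 also: plate controls were vehicle for no effect and reference inhibitor for full effect; nearly all actives have a fitted effect of over 55% in size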
[5] = target: Retinaldehyde dehydrogenase 3 (Homo sapiens) (UniProt P47895); test: qHTS for Inhibitors of the Aldehyde Dehydrogenase Family (ALDH1A3) Confirmatory screens (AID 2061311); conditions: ALDH inhibition qHTS; series mostly up to 46 µM; also: % is scaled to controls: 0 for no effect and ±100 for the full control effect; nearly all actives have a fitted effect of over 60% in size
[6] = target: Retinaldehyde dehydrogenase 3 (Homo sapiens) (UniProt P47895); test: qHTS for Inhibitors of the Aldehyde Dehydrogenase Family (ALDH1A3) Validation screen (AID 2061312); conditions: ALDH1A3 enzyme inhibition qHTS validation, fluorescence; series mostly up to 84.7 µM; also: % is scaled to controls: 0 for no effect and ±100 for the full control effect; nearly all actives have a fitted effect of over 45% in size
[7] = target: Retinal dehydrogenase 2 (Homo sapiens) (UniProt O94788); test: qHTS for Inhibitors of the Aldehyde Dehydrogenase Family (ALDH1A2) Confirmation screens (AID 2061314); conditions: ALDH1A2 enzyme inhibition qHTS confirmation; series mostly up to 45.9 µM; also: % is scaled to controls: 0 for no effect and ±100 for the full control effect; nearly all actives have a fitted effect of over 65% in size
[8] = target: Retinaldehyde dehydrogenase 3 (Homo sapiens) (UniProt P47895); test: qHTS for Inhibitors of the Aldehyde Dehydrogenase Family (ALDH1A3) Primary screen (AID 2061315); conditions: ALDH inhibition qHTS; series mostly up to 56 µM;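 also: plate controls were DMSO vehicle for no effect and reference inhibitor for full effect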
[9] = target: Aldehyde dehydrogenase 1A1 (Homo sapiens) (UniProt P00352); test: qHTS for Inhibitors of the Aldehyde Dehydrogenase Family (ALDH1A1) Confirmatory screens (AID 2061316); conditions: ALDH inhibition qHTS; series mostly up to 47.3 µM; also: % is scaled to controls: 0 for no effect and ±100 for the full control effect; nearly all actives have a fitted effect of over 65% in size
[10] = target: Aldehyde dehydrogenase, mitochondrial (Homo sapiens) (UniProt P05091); test: qHTS for Inhibitors of the Aldehyde Dehydrogenase Family (ALDH2) Validation screens (AID 2061302; active = well fitted inhibition curve with a large enough effect; title and protocol of this record describe different tests;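 also: plate controls were DMSO vehicle for no effect and maximal DPI positive control response for full effect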); conditions: ALDH inhibition qHTS; series mostly up to 42.6 µM
[11] = BET inhibitor-based combinations targeting novel dependencies in MECOM-rearranged (r) AML: SET-2 cell line (AID 2202231); conditions: SET-2 AML cells viability, CellTiter-Glo luminescence, 48 h; viability: stronger effect = lower value, concentration not given here; also: nearly all actives have a fitted effect of over 35% in size; also: potency is read from the fitted curve at half-maximal effect;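 as to viability: plate controls were DMSO treated cells for no effect and wells without cells for full effect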
Outline: (§1)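 Viability of cells (500 per well) is scored by luminescent CellTiter-Glo at 48 hr post-dosing. Eleven-point titrations are normalized to DMSO and empty controls and reduced to AUC values.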

[12] = BET inhibitor-based combinations targeting novel dependencies in MECOM-rearranged (r) AML: MV-4-11 cell line (AID 2202233); conditions: MV-4-11 AML viability, CellTiter-Glo luminescence, 48 h; series mostly up to 46 µM; also: nearly all actives have a fitted effect of over 45% in size; also: potency is read from the fitted curve at half-maximal effect
Outline: (§2)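 Using pin-tool transfer, drugs were added in 11 doses to cells (500/well), incubated 48 hr, and assessed with CellTiter-Glo. Z-AUC is a mean-centring transformation applied separately to each screened line.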

[13] = BET inhibitor-based combinations targeting novel dependencies in MECOM-rearranged (r) AML: HNT-34 cell line (AID 2202234); conditions: HNT-34 AML viability, CellTiter-Glo luminescence, 48 h; series mostly up to 46 µM; also: nearly all actives have a fitted effect of over 35% in size; also: potency is read from the fitted curve at half-maximal effect
Outline: as §2

[14] = BET inhibitor-based combinations targeting novel dependencies in MECOM-rearranged (r) AML: OCI-AML3 cell line (AID 2202232); conditions: CellTiter-Glo luminescence, 48 h; Potency: OCI-AML3 viability; series mostly up to 46 µM;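 also: plate controls were DMSO vehicle wells for no effect and wells without cells for full effect; nearly all actives have a fitted effect of over 35% in size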
Outline: as §1

[15] = BET inhibitor-based combinations targeting novel dependencies in MECOM-rearranged (r) AML: UCSD-AML1 cell line (AID 2202235); conditions: UCSD-AML1 AML cells viability, CellTiter-Glo, 48 h; series mostly up to 46 µM;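 also: plate controls were DMSO vehicle wells for no effect and blank wells for full effect; nearly all actives have a fitted effect of over 40% in size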
Outline: as §2

[16] = BET inhibitor-based combinations targeting novel dependencies in MECOM-rearranged (r) AML: AML-191 cell line (AID 2202236; also: nearly all actives have a fitted effect of over 35% in size; also: potency is read from the fitted curve at half-maximal effect); conditions: AML-191 viability, CellTiter-Glo luminescence, 48 h; series mostly up to 46 µM
Outline: as §1

[17] = BET inhibitor-based combinations targeting novel dependencies in MECOM-rearranged (r) AML: AML-194 cell line (AID 2202237; also: nearly all actives have a fitted effect of over 40% in size; also: potency is read from the fitted curve at half-maximal effect); conditions: AML-194 (MECOM-r AML) viability, CellTiter-Glo, 48 h; series mostly up to 46 µM
Outline: as §1

Chain of Cellular tumor antigen p53 (Homo sapiens) (P04637 whole entry, looked up): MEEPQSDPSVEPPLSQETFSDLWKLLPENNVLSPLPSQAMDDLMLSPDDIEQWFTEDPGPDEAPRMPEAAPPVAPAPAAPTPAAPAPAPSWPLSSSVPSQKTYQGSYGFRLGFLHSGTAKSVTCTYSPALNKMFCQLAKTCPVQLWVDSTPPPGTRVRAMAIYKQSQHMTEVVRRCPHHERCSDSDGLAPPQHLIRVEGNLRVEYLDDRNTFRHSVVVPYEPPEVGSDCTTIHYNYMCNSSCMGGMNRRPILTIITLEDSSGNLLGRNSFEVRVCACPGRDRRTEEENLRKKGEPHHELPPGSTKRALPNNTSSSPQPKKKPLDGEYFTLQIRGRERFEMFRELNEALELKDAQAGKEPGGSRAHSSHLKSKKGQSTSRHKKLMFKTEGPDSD

COC(=O)[C@@]1(c2ccc(C)cc2)C[C@H]1CN1CCC(O)(c2ccccc2)CC1
inactive: activation [1] 0.477% | Potency [2] | Potency [3] | Potency [4] | Potency [5] | Potency [6] | Potency [7] | Potency [8] | Potency [9]

NC/C=C\C(=O)O
inactive: activation [1] 28.9% | Potency [10] | Potency [6]

CC/C(=C(\c1ccccc1)c1ccc(OCCN(C)C)cc1)c1ccccc1
active: Potency [11] 12.1 µM | Potency [12] 15.2 µM | Potency [13] 15.2 µM
inactive: activation [1] -17.6% and -12.3% and -27% | Potency [10] | Potency [6]

COc1ccc(CCC(=O)c2c(O)cc(O[C@@H]3O[C@H](CO)[C@@H](O)[C@H](O)[C@H]3O[C@@H]3O[C@@H](C)[C@H](O)[C@@H](O)[C@H]3O)cc2O)cc1O
inactive: activation [1] 8.33% | Potency [2] | Potency [3] | Potency [4]

O=C(Nc1nc2ccccc2n1CCN1CCOCC1)c1cccc([N+](=O)[O-])c1
inactive: activation [1] 5.07% and -24.4% | Potency [10] | viability [11] 112% | Potency [13]

CN(C)S(=O)(=O)c1ccc2c(c1)/C(=C/c1cc3c([nH]1)CCCC3)C(=O)N2
active: Potency [1] 6.75 µM
inactive: Potency [10] | Potency [6]

COc1cc(O)c2c(c1)C1OC1C[C@H](O)[C@H](O)C(=O)/C=C\C[C@H](C)OC2=O (stereo partly specified)
inactive: Potency [2] | Potency [3] | Potency [4] | Potency [5] | Potency [6]
active: Potency [1] 21.3 µM

NC(Cc1c[nH]c2ccccc12)C(=O)NC(CCC(=O)O)C(=O)O (stereo unspecified)
inactive: activation [1] -0.955% | Potency [2] | Potency [3] | Potency [4] | Potency [5] | Potency [6] | Potency [7] | Potency [8] | Potency [9]

CC1=C(/C=C/C(C)=C/C=C/C(C)=C/C(=O)Nc2ccc(O)cc2)C(C)(C)CCC1
inactive: activation [1] -39.3% | Potency [10] | Potency [6]

CN(C)CCN(Cc1cccs1)c1ccccn1
inactive: activation [1] -15.3% and -8.14% | Potency [10] | Potency [6]

NCCS(=O)(=O)O
inactive: activation [1] -4.87% and 12% | Potency [10] | Potency [6] | viability [11] 125% | Potency [14] | Potency [12] | Potency [13] | Potency [15] | Potency [16] | Potency [17]

Brc1c(Br)c(Br)c2[nH]cnc2c1Br
inactive: activation [1] -55.8% | Potency [10] | Potency [6]

FC(F)(F)c1ccccc1-n1ccnc1
inactive: activation [1] 8.47% and -16.2% | Potency [10] | Potency [6]

NC(=O)c1cnccn1
inactive: activation [1] -1.69% and -18.4% and -16.9% | Potency [10] | Potency [6] | viability [11] 105% | Potency [14] | Potency [12] | Potency [13] | Potency [15] | Potency [16] | Potency [17]

O=c1ccn([C@@H]2O[C@H](COP(=O)(O)OP(=O)(O)O)[C@@H](O)[C@H]2O)c(=O)[nH]1
inactive: activation [1] -29.5% | Potency [10] | Potency [6]

CCN(CC)CCNC(=O)c1ccc(NC(C)=O)cc1
inactive: activation [1] 18.6% and -9.2% | Potency [10] | Potency [6]

Clc1ccc2nsnc2c1NC1=NCCN1
inactive: activation [1] 17.5% and 19.5% | Potency [10] | viability [11] 111% | Potency [14] | Potency [13] | Potency [15] | Potency [16] | Potency [17]

N=C(N)SCCN
inactive: activation [1] -11.7% | Potency [10] | Potency [6]

CCCCOC(=O)NS(=O)(=O)c1sc(CC(C)C)cc1-c1ccc(Cn2c(CC)nc3c(C)cc(C)nc32)cc1
inactive: activation [1] -46.4% | Potency [10] | Potency [6]

NC(=NCc1ccccc1)NC(=O)c1nc(Cl)c(N)nc1N
inactive: activation [1] 0.24% and 2.72% | Potency [10] | Potency [6] | Potency [15]
active: Potency [12] 5.25 µM | Potency [13] 14.8 µM | Potency [16] 20.9 µM | Potency [17] 23.5 µM

C#CC(=O)N(c1ccc(OC)cc1OC)C(C(=O)NCC(=O)OCC)c1cccs1 (stereo unspecified)
inactive: Potency [2] | Potency [3]
active: Potency [1] 7.57 µM

CCN1CCCC1CNC(=O)c1cc(S(=O)(=O)CC)c(N)cc1OC (stereo unspecified)
inactive: activation [1] -0.505% and -9.21% and -28.2% | Potency [10] | Potency [6] | viability [11] 122% | Potency [12] | Potency [13] | Potency [15] | Potency [16] | Potency [17]

CN(C)CCCN1c2ccccc2CCc2ccc(Cl)cc21
inactive: activation [1] 5.09% and -16.2% | Potency [10] | Potency [6] | Potency [15] | Potency [17]

Reference: PubChem BioAssay (NCATS)
